# Measured values from the supplement of paper PMC4466140.
# Legend:
# Experiment in all cases: SPOT peptide array binding signal intensity (averaged, normalized) (arbitrary units (background-subtracted, floor 0; scale differs between SH3 domains)); higher = stronger binding of the SH3 domain to the peptide
# AgAbp1 = target: AgAbp1
# Protocol: (§1)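 GST-tagged SH3 domains from S. cerevisiae (Sc), A. gossypii (Ag), C. albicans (Ca) and S. pombe (Sp) were incubated at 10 ug/ml overnight at 4 C on cellulose SPOT membranes carrying 292 synthetic 15-mer peptides mined from the S. cerevisiae proteome (cysteines replaced by serines). Binding was detected with anti-GST antibody, HRP secondary and chemiluminescence, quantified with Genespotter, and reported as normalized spot intensities averaged over biological replicates.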
# AgBbc1 = target: AgBbc1
# Protocol: as §1
# AgBem1-D1 = target: AgBem1-D1
# Protocol: as §1
# AgBzz1-D1 = target: AgBzz1-D1
# Protocol: as §1
# AgBzz1-D2 = target: AgBzz1-D2
# Protocol: as §1
# AgCyk3 = target: AgCyk3
# Protocol: as §1
# AgFus1 = target: AgFus1
# Protocol: as §1
# AgHof1 = target: AgHof1
# Protocol: as §1
# AgHse1 = target: AgHse1
# Protocol: as §1
# AgLsb1 = target: AgLsb1
# Protocol: as §1
# AgLsb4 = target: AgLsb4
# Protocol: as §1
# AgMyo5 = target: AgMyo5
# Protocol: as §1
# AgNbp2 = target: AgNbp2
# Protocol: as §1
# AgRvs167 = target: AgRvs167
# Protocol: as §1
# AgSho1 = target: AgSho1
# Protocol: as §1
# AgSla1-D1-D2 = target: AgSla1-D1-D2
# Protocol: as §1
# AgSla1-D3 = target: AgSla1-D3
# Protocol: as §1
# CaAbp1-D1 = target: CaAbp1-D1
# Protocol: as §1
# CaAbp1-D2 = target: CaAbp1-D2
# Protocol: as §1
# CaBbc1 = target: CaBbc1
# Protocol: as §1
# CaBem1-D1 = target: CaBem1-D1
# Protocol: as §1
# CaBzz1-D1 = target: CaBzz1-D1
# Protocol: as §1
# CaBzz1-D2 = target: CaBzz1-D2
# Protocol: as §1
# CaCyk3 = target: CaCyk3
# Protocol: as §1
# CaFus1 = target: CaFus1
# Protocol: as §1
# CaHof1 = target: CaHof1
# Protocol: as §1
# CaHse1 = target: CaHse1
# Protocol: as §1
# CaLsb1 = target: CaLsb1
# Protocol: as §1
# CaLsb4 = target: CaLsb4
# Protocol: as §1
# CaMyo5 = target: CaMyo5
# Protocol: as §1
# CaNbp2 = target: CaNbp2
# Protocol: as §1
# CaRvs167 = target: CaRvs167
# Protocol: as §1
# CaRvs167-3 = target: CaRvs167-3
# Protocol: as §1
# CaSho1 = target: CaSho1
# Protocol: as §1
# CaSla1-D1-D2 = target: CaSla1-D1-D2
# Protocol: as §1
# CaSla1-D3 = target: CaSla1-D3
# Protocol: as §1
# ScAbp1 = target: ScAbp1
# Protocol: as §1
# ScBbc1 = target: ScBbc1
# Protocol: as §1
# ScBem1-D1 = target: ScBem1-D1
# Protocol: as §1
# ScBzz1-D1 = target: ScBzz1-D1
# Protocol: as §1
# ScBzz1-D2 = target: ScBzz1-D2
# Protocol: as §1
# ScCyk3 = target: ScCyk3
# Protocol: as §1
# ScFus1 = target: ScFus1
# Protocol: as §1
# ScHof1 = target: ScHof1
# Protocol: as §1
# ScHse1 = target: ScHse1
# Protocol: as §1
# ScLsb1 = target: ScLsb1
# Protocol: as §1
# ScLsb2 = target: ScLsb2
# Protocol: as §1
# ScLsb3 = target: ScLsb3
# Protocol: as §1
# ScLsb4 = target: ScLsb4
# Protocol: as §1
# ScMyo3 = target: ScMyo3
# Protocol: as §1
# ScMyo5 = target: ScMyo5
# Protocol: as §1
# ScNbp2 = target: ScNbp2
# Protocol: as §1
# ScPex13 = target: ScPex13
# Protocol: as §1
# ScRvs167 = target: ScRvs167
# Protocol: as §1
# ScSho1 = target: ScSho1
# Protocol: as §1
# ScSla1-D1-D2 = target: ScSla1-D1-D2
# Protocol: as §1
# ScSla1-D3 = target: ScSla1-D3
# Protocol: as §1
# SpAbp1-D1 = target: SpAbp1-D1
# Protocol: as §1
# SpBbc1 = target: SpBbc1
# Protocol: as §1
# SpBzz1-D1 = target: SpBzz1-D1
# Protocol: as §1
# SpBzz1-D2 = target: SpBzz1-D2
# Protocol: as §1
# SpCyk3 = target: SpCyk3
# Protocol: as §1
# SpHof1 = target: SpHof1
# Protocol: as §1
# SpHof1-2 = target: SpHof1-2
# Protocol: as §1
# SpHof1-3 = target: SpHof1-3
# Protocol: as §1
# SpHse1 = target: SpHse1
# Protocol: as §1
# SpLsb1 = target: SpLsb1
# Protocol: as §1
# SpLsb4 = target: SpLsb4
# Protocol: as §1
# SpMyo1 = target: SpMyo1
# Protocol: as §1
# SpNbp2 = target: SpNbp2
# Protocol: as §1
# SpPex13 = target: SpPex13
# Protocol: as §1
# SpRvs167 = target: SpRvs167
# Protocol: as §1
# SpSla1-D1-D2 = target: SpSla1-D1-D2
# Protocol: as §1
# SpSla1-D3 = target: SpSla1-D3
# Protocol: as §1
binder,measurement,setting,value
AERNYAPRLPRRETS,SPOT peptide array binding signal intensity,AgAbp1,20
same,SPOT peptide array binding signal intensity,AgBbc1,69.8
same,SPOT peptide array binding signal intensity,AgBem1-D1,44.8
same,SPOT peptide array binding signal intensity,AgBzz1-D1,77
same,SPOT peptide array binding signal intensity,AgBzz1-D2,128
same,SPOT peptide array binding signal intensity,AgCyk3,1
same,SPOT peptide array binding signal intensity,AgFus1,3.25
same,SPOT peptide array binding signal intensity,AgHof1,124
same,SPOT peptide array binding signal intensity,AgHse1,87.5
same,SPOT peptide array binding signal intensity,AgLsb1,289
same,SPOT peptide array binding signal intensity,AgLsb4,3440
same,SPOT peptide array binding signal intensity,AgMyo5,≤ 0
same,SPOT peptide array binding signal intensity,AgNbp2,128
same,SPOT peptide array binding signal intensity,AgRvs167,340
same,SPOT peptide array binding signal intensity,AgSho1,≤ 0
same,SPOT peptide array binding signal intensity,AgSla1-D1-D2,1.5
same,SPOT peptide array binding signal intensity,AgSla1-D3,≤ 0
same,SPOT peptide array binding signal intensity,CaAbp1-D1,84
same,SPOT peptide array binding signal intensity,CaAbp1-D2,61
same,SPOT peptide array binding signal intensity,CaBbc1,454
same,SPOT peptide array binding signal intensity,CaBem1-D1,25.5
same,SPOT peptide array binding signal intensity,CaBzz1-D1,171
same,SPOT peptide array binding signal intensity,CaBzz1-D2,62.6
same,SPOT peptide array binding signal intensity,CaCyk3,9
same,SPOT peptide array binding signal intensity,CaFus1,23.8
same,SPOT peptide array binding signal intensity,CaHof1,7.5
same,SPOT peptide array binding signal intensity,CaHse1,222
same,SPOT peptide array binding signal intensity,CaLsb1,4.75
same,SPOT peptide array binding signal intensity,CaLsb4,4670
same,SPOT peptide array binding signal intensity,CaMyo5,5.5
LKRITSPPLPPRADS,SPOT peptide array binding signal intensity,AgAbp1,20.5
same,SPOT peptide array binding signal intensity,AgBbc1,427
same,SPOT peptide array binding signal intensity,AgBem1-D1,59
same,SPOT peptide array binding signal intensity,AgBzz1-D1,87.5
same,SPOT peptide array binding signal intensity,AgBzz1-D2,82
same,SPOT peptide array binding signal intensity,AgCyk3,1
same,SPOT peptide array binding signal intensity,AgFus1,2
same,SPOT peptide array binding signal intensity,AgHof1,678
same,SPOT peptide array binding signal intensity,AgHse1,49
same,SPOT peptide array binding signal intensity,AgLsb1,1010
same,SPOT peptide array binding signal intensity,AgLsb4,5100
same,SPOT peptide array binding signal intensity,AgMyo5,3.25
same,SPOT peptide array binding signal intensity,AgNbp2,22
same,SPOT peptide array binding signal intensity,AgRvs167,1890
same,SPOT peptide array binding signal intensity,AgSho1,4
same,SPOT peptide array binding signal intensity,AgSla1-D1-D2,≤ 0
same,SPOT peptide array binding signal intensity,AgSla1-D3,4.75
same,SPOT peptide array binding signal intensity,CaAbp1-D1,134
same,SPOT peptide array binding signal intensity,CaAbp1-D2,96
same,SPOT peptide array binding signal intensity,CaBbc1,1010
same,SPOT peptide array binding signal intensity,CaBem1-D1,24.5
same,SPOT peptide array binding signal intensity,CaBzz1-D1,1940
same,SPOT peptide array binding signal intensity,CaBzz1-D2,423
same,SPOT peptide array binding signal intensity,CaCyk3,25.5
same,SPOT peptide array binding signal intensity,CaFus1,99.5
same,SPOT peptide array binding signal intensity,CaHof1,4.25
same,SPOT peptide array binding signal intensity,CaHse1,124
same,SPOT peptide array binding signal intensity,CaLsb1,1.5
same,SPOT peptide array binding signal intensity,CaLsb4,6040
same,SPOT peptide array binding signal intensity,CaMyo5,2.5
same,SPOT peptide array binding signal intensity,CaNbp2,47
same,SPOT peptide array binding signal intensity,CaRvs167,2070
same,SPOT peptide array binding signal intensity,CaRvs167-3,9.5
same,SPOT peptide array binding signal intensity,CaSho1,9.5
same,SPOT peptide array binding signal intensity,CaSla1-D1-D2,244
same,SPOT peptide array binding signal intensity,CaSla1-D3,2
same,SPOT peptide array binding signal intensity,ScAbp1,16.5
same,SPOT peptide array binding signal intensity,ScBbc1,35.2
same,SPOT peptide array binding signal intensity,ScBem1-D1,10
same,SPOT peptide array binding signal intensity,ScBzz1-D1,56
same,SPOT peptide array binding signal intensity,ScBzz1-D2,18
same,SPOT peptide array binding signal intensity,ScCyk3,2
same,SPOT peptide array binding signal intensity,ScFus1,1
same,SPOT peptide array binding signal intensity,ScHof1,234
same,SPOT peptide array binding signal intensity,ScHse1,91.5
same,SPOT peptide array binding signal intensity,ScLsb1,661
same,SPOT peptide array binding signal intensity,ScLsb2,1120
same,SPOT peptide array binding signal intensity,ScLsb3,7910
same,SPOT peptide array binding signal intensity,ScLsb4,5640
same,SPOT peptide array binding signal intensity,ScMyo3,24
same,SPOT peptide array binding signal intensity,ScMyo5,≤ 0
same,SPOT peptide array binding signal intensity,ScNbp2,77.5
same,SPOT peptide array binding signal intensity,ScPex13,2230
same,SPOT peptide array binding signal intensity,ScRvs167,3220
same,SPOT peptide array binding signal intensity,ScSho1,270
same,SPOT peptide array binding signal intensity,ScSla1-D1-D2,492
same,SPOT peptide array binding signal intensity,ScSla1-D3,36.2
same,SPOT peptide array binding signal intensity,SpAbp1-D1,118
same,SPOT peptide array binding signal intensity,SpBbc1,3
same,SPOT peptide array binding signal intensity,SpBzz1-D1,1080
same,SPOT peptide array binding signal intensity,SpBzz1-D2,1.75
same,SPOT peptide array binding signal intensity,SpCyk3,3
same,SPOT peptide array binding signal intensity,SpHof1,168
same,SPOT peptide array binding signal intensity,SpHof1-2,17.2
same,SPOT peptide array binding signal intensity,SpHof1-3,140
same,SPOT peptide array binding signal intensity,SpHse1,47.5
same,SPOT peptide array binding signal intensity,SpLsb1,1600
same,SPOT peptide array binding signal intensity,SpLsb4,4790
same,SPOT peptide array binding signal intensity,SpMyo1,102
same,SPOT peptide array binding signal intensity,SpNbp2,≤ 0
same,SPOT peptide array binding signal intensity,SpPex13,≤ 0
same,SPOT peptide array binding signal intensity,SpRvs167,3150
same,SPOT peptide array binding signal intensity,SpSla1-D1-D2,1
same,SPOT peptide array binding signal intensity,SpSla1-D3,1.5
